Shown is part of a subset that was picked to be rich in hits.
Shiga inhibitor = A qHTS for Small Molecule Inhibitors of Shiga Toxin. Vero cells, Shiga toxin protein synthesis inhibition reporter. inhibition, % at 38.7 µM. hit rate 9.2% among 290,000; in the data active = inhibition mostly above about 28%, no sharp cut-off; inactive = mostly below about 43%; also: 0% is about no effect
CHX counter-1 = Cycloheximide Counterscreen for Small Molecule Inhibitors of Shiga Toxin. cell reporter, cycloheximide protein synthesis inhibition counterscreen. max response, %. hit rate 12% among 300,000; in the data active = max response mostly above about 13%, no sharp cut-off; inactive = mostly below about 14%; also: read at 38.3 µM for the half of the compounds with a filed dose; 0% is about no effect
Vaccinia Venus = qHTS for Stage-Specific Inhibitors of Vaccinia Orthopoxvirus: Venus Reporter Primary qHTS; Vaccinia virus Venus reporter expression, fluorescence; Potency, µM (series often up to 36.5 µM), inactives show at the top dose activity change, negative = inhibition, most hits filed as inhibitors; hit rate 0.46% among 330,000; AID 720580, 2013; calls by dose curve; tested in A549 cells; also: potency is read from the fitted curve at half-maximal effect; % is scaled to controls: 0 for no effect and ±100 for the full control effect; nearly all actives have a fitted effect of over 30% in size
MARV entry inh = qHTS for inhibitors of binding or entry into cells for Marburg Virus. hit rate 1.8% among 300,000. Marburg virus pseudotyped entry inhibition, cell reporter. AID 540276, 2011. Potency, µM (series often up to 37.8 µM), inactives show at the highest dose activity change, negative = inhibition, most hits filed as inhibitors; calls by dose curve; tested in HEK293 cells; also: potency is read from the fitted curve at half-maximal effect; % is scaled to controls: 0 for no effect and ±100 for the full control effect
LASV entry inh = qHTS for Inhibitors of binding or entry into cells for Lassa Virus; Lassa virus pseudotype entry inhibition, cell reporter; Potency, µM (doses to about 37.9 µM), for the others: at the top dose activity change, negative = inhibition, most hits filed as inhibitors; hit rate 1.2% among 300,000; calls by dose curve; tested in HEK293 cells; also: potency is read from the fitted curve at half-maximal effect; % is scaled to controls: 0 for no effect and ±100 for the full control effect; nearly all actives have a fitted effect of over 50% in size
Vaccinia mCherry = qHTS for Stage-Specific Inhibitors of Vaccinia Orthopoxvirus: mCherry Reporter Primary qHTS | Vaccinia virus mCherry reporter infection, fluorescence | Potency, µM (titrated, usually from 36.5 µM), without a hit: top-dose activity change, negative = inhibition, most hits filed as inhibitors | hit rate 0.63% among 310,000; calls by dose curve; tested in A549 cells; also: potency is read from the fitted curve at half-maximal effect; % is scaled to controls: 0 for no effect and ±100 for the full control effect; nearly all actives have a fitted effect of over 35% in size
CHX counter-2 = Cycloheximide Counterscreen for Small Molecule Inhibitors of Shiga Toxin (Confirmatory); shares compounds with Shiga inhibitor; Cycloheximide counterscreen, protein synthesis reporter, Shiga toxin assay; Potency, µM (titrated, usually from 38.3 µM), for inactives: at the highest dose activity (activation), usual class: activators; hit rate 3% among 510; calls by dose curve; also: potency is read from the fitted curve at half-maximal effect; 0% is about no effect
Numbers without * were called inactive; ! = not confirmed by another sample; [ ] = remark or other dose.

O=C(/C=C\c1ccco1)Nc1nc(-c2ccc3ccccc3c2)cs1 was read as Shiga inhibitor 58.1*, CHX counter-1 20.8, Vaccinia Venus inconclusive, MARV entry inh inconclusive, LASV entry inh -4.1%, Vaccinia mCherry inconclusive and CHX counter-2 2.7%.
`Cc1ccccc1C(=O)NNC(=O)C12CC3CC(CC(C3)C1)C2` gave Shiga inhibitor -7.8, CHX counter-1 -2.7, Vaccinia Venus -5.8%, MARV entry inh 5.9%[46.1 µM], LASV entry inh 12.1% and Vaccinia mCherry inactive.
Screening CCN(CC)S(=O)(=O)c1ccc2nc(NC(=O)c3ccc(Br)o3)sc2c1 returned Vaccinia Venus 3.5%, LASV entry inh -0.4%[46.1 µM] and Vaccinia mCherry -5.1%.
`O=C(/C=C/c1cccs1)N1CCN(c2ccc(F)cc2)CC1` gave Shiga inhibitor 15.0, CHX counter-1 5.8, Vaccinia Venus -13.2%, MARV entry inh -1.3%, LASV entry inh -2.6% and Vaccinia mCherry -16.6%.
`CC(=O)c1ccc(-c2cccc([C@H]3[C@@H]4C=CC[C@@H](C)[C@@H]4C(=O)N3Cc3ccccc3)c2)cc1` gave Shiga inhibitor 36.1*, CHX counter-1 17.8, Vaccinia Venus -1.5%, Vaccinia mCherry -22.3% and CHX counter-2 -0.8%.
Screening Cc1ccc2oc(=O)c3cnn(CC(=O)N4CCN(c5ccccc5F)CC4)c3c2c1 returned Vaccinia Venus -1.7%, MARV entry inh 1.0%[46.1 µM], LASV entry inh 15.2%[46.1 µM] and Vaccinia mCherry -0.2%.
`CC1CCC/C(=N\NC(=O)c2ccncc2)C1` (centres undefined) gave Shiga inhibitor 28.3, CHX counter-1 -1.0, Vaccinia Venus 1.1%, MARV entry inh 15.7%, LASV entry inh -2.4% and Vaccinia mCherry inactive.
`CCC(C)(O)c1[nH]c2ccc(C(F)(F)F)cc2c1C` (centres undefined) gave Shiga inhibitor 18.4*, CHX counter-1 -2.5, Vaccinia Venus inconclusive, Vaccinia mCherry inactive and CHX counter-2 1.2%.
CCCNC(=O)c1cc2c(c(-c3cccc(-c4ccccc4F)c3)n1)[C@@H](CCO)N(C(=O)CC1CC1)C2 was read as Vaccinia Venus -11.1% and Vaccinia mCherry -18.1%.
Screening CSc1ccc(/C=C/C(=O)N2CCN(c3ccccn3)CC2)cc1 returned Shiga inhibitor 32.5*, CHX counter-1 11.8 and CHX counter-2 -2.2%.
`O=C(N/N=C/c1cccs1)[C@H]1C[C@@H]1c1ccccc1` gave Shiga inhibitor -11.3, CHX counter-1 -1.5, Vaccinia Venus 3.9%, MARV entry inh 18.8%, LASV entry inh -13.6% and Vaccinia mCherry inactive.
`CC(=O)Nc1ccc(N2N=C(C)C(N=Nc3ccccc3)C2=O)cc1` (centres undefined) gave Shiga inhibitor 53.0*, CHX counter-1 -2.2, MARV entry inh 20.6%, LASV entry inh 21.9% and CHX counter-2 inconclusive.
Screening NC(C(=O)O)C(O)C(=O)O (centres undefined) returned Vaccinia Venus -3.0% and Vaccinia mCherry -9.1%.
For COC1=C[C@H](C(=O)NCCOC(C)=O)[C@@]2(C)Cc3ccccc3[C@@H]2CC1=O the results were MARV entry inh -10.3%[14.2 µM].
O=C(NCc1ccncc1)C(=O)NCC1OCCN1S(=O)(=O)c1ccc(F)cc1 (centres undefined) was read as Shiga inhibitor 31.0*, CHX counter-1 -2.0, Vaccinia Venus -6.9%, MARV entry inh 10.1%[46.1 µM], LASV entry inh 1.9%[46.1 µM], Vaccinia mCherry -13.3% and CHX counter-2 -1.8%.
COC(=O)c1ccc(-c2noc(CN(C)Cc3ccncc3C)n2)cc1 was read as Shiga inhibitor 40.2*, CHX counter-1 2.5, Vaccinia Venus -17.0%, Vaccinia mCherry -8.3% and CHX counter-2 0.4%.
C=C1C(O)C2OC3(CCC(/C=C/C(C)C4CC(C)=CC5(OC(CC(C)(O)C(=O)O)CCC5O)O4)O3)CCC2OC1C(O)CC(C)C1OC2(CCCCO2)CCC1C (centres undefined) was read as Shiga inhibitor active, CHX counter-1 -3.4 and CHX counter-2 3.5%.
Screening COc1ccc(-c2cn3c(C)c(C(=O)NC(C)C)sc3n2)cc1 returned Shiga inhibitor 52.7*, CHX counter-1 7.9, MARV entry inh 8.6%, LASV entry inh 0.5% and CHX counter-2 2.6%.
Screening CC1(C)Cc2c(cnn2-c2ccccc2)C(NC(=O)CCN2CCCCO2)C1 (centres undefined) returned Shiga inhibitor 25.8*, CHX counter-1 4.2 and CHX counter-2 1.0%.
For Cc1ccccc1S(=O)(=O)Nc1ncnc2ccccc12 the results were Shiga inhibitor 32.9*, CHX counter-1 -1.4, Vaccinia Venus -6.0%, MARV entry inh 2.4%[46.1 µM], LASV entry inh 3.2%, Vaccinia mCherry 2.4% and CHX counter-2 -1.7%.
Screening O=C(CCCN1C(=O)/C(=C/c2ccccc2Cl)SC1=S)NNC(=O)c1ccncc1 returned Shiga inhibitor -8.8, CHX counter-1 -4.4, Vaccinia Venus 1.8%[7.34 µM], MARV entry inh inconclusive, LASV entry inh inconclusive and Vaccinia mCherry inactive[7.34 µM].
`Cc1ccc(O)c([C@H](CCN(C(C)C)C(C)C)c2ccccc2)c1` gave Shiga inhibitor 48.4*!, CHX counter-1 -0.5, Vaccinia Venus -9.8%, Vaccinia mCherry -0.6% and CHX counter-2 -2.0%.
`Cc1cccn2cc(-c3cccc(S(=O)(=O)N4CC(C)OC(C)C4)c3)nc12` (centres undefined) gave Shiga inhibitor 28.0*, CHX counter-1 -1.5 and CHX counter-2 -1.2%.
`CCOC(=O)c1cnc2c(-c3cccc(Br)c3)cnn2c1C` gave Shiga inhibitor active, CHX counter-1 5.8, Vaccinia Venus -14.4%, MARV entry inh inconclusive, LASV entry inh inconclusive, Vaccinia mCherry inactive and CHX counter-2 2.83µM*.
For CCc1ccccc1Nc1nn2c(=O)c3ccc(C(=O)NCCCOC(C)C)cc3nc2s1 the results were Vaccinia Venus inconclusive, LASV entry inh -0.9%[46.1 µM] and Vaccinia mCherry inconclusive.
Screening COc1ccc(/C=C2\SC(=O)N(CCNC(=O)Cn3[nH]c(=O)c4ccccc4c3=O)C2=O)cc1 returned Vaccinia Venus 10.2%, MARV entry inh 15.4%[46.1 µM], LASV entry inh 0.3%[46.1 µM] and Vaccinia mCherry -23.3%.
Screening Nc1cc([N+](=O)[O-])cc(N)c1N returned Vaccinia Venus -12.7% and Vaccinia mCherry -25.1%.
O=C(NC(N1CCOCC1)C(Cl)(Cl)Cl)c1ccc(F)cc1 (centres undefined) was read as Shiga inhibitor -18.1, CHX counter-1 -1.1, Vaccinia Venus -6.7%, MARV entry inh 3.3%[46.1 µM] and Vaccinia mCherry -12.3%.
